This is an account of results in PubChem BioAssay.

Activity calls are given as the source filed them.

The experiment is described as follows: plasmodial surface anion channel blockers, osmotic lysis – cell-based, P. falciparum Indochina, OD700, 2 h, primary screen (AID 1155).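 Also: lysis reports solute entry through the parasite surface anion channel PSAC.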 Particulars: P. falciparum Indochina infected erythrocytes, higher = more signal, called active from +8 up or from −8 down.
With `COc1cc2c(cc1O)C(C1CC1)N(Cc1cc3c(cc1Br)OCO3)CC2` (stereo not given), the z-score is 1.17 (inactive). With `C=C(CCCC)C(=O)CC[C@H](OC(C)=O)c1cccc(OCCO)c1`, the z-score is -1.77 (inactive).

Consider `C=CC[C@]1(C(=O)N2CCCCC2)N=C(c2ccc(OCCCO)cc2)O[C@H]1c1ccccc1`, for which the z-score is 3.99 (inactive). The value for `COCCOC(=O)N1C(=O)[C@@]2(c3cc(C#CCCO)ccc31)[C@H](C(=O)N1CCN(c3ncccn3)CC1)[C@H]1C(=O)O[C@H](c3ccccc3)[C@H](c3ccccc3)N1[C@@H]2c1ccccc1OCCO` was 1.14 (inactive); that for `COCCOC(=O)N1C(=O)[C@@]2(c3cc(C#CCCO)ccc31)[C@H](C(=O)N1CCc3cc(OC)c(OC)cc3C1)[C@H]1C(=O)O[C@H](c3ccccc3)[C@H](c3ccccc3)N1[C@@H]2c1ccc(O)cc1` was 0.349 (inactive). With `CCCCN1CC=CC23O[C@@H]4/C=C\CCC(C)OC(=O)C4[C@H]2C(=O)N(CCCCCO)[C@@H]3C1=O` (stereo not given in full), the z-score was -0.0101 (inactive).

For the compound `C=CCN1C(=O)[C@@]2(O[C@@H](CCO)[C@H]([Si](C)(C)c3ccc(OC)cc3)[C@H]2C)c2cc(NC(=O)c3ccc(OC)cc3)ccc21`, the z-score was 6.69 (inactive). `CC(=O)n1cc(C(O)C2C=CC3C(=O)N(C)C(=O)C3N2Nc2ccccc2)c2ccccc21` (stereo not given): the z-score is 0.475 (inactive). Take `Cc1ccc(C(C)CC(O)C2C=CC3C(=O)N(c4ccccc4)C(=O)C3N2Nc2ccc([N+](=O)[O-])cc2)o1` (stereo not given): the z-score was 2.22 (inactive). Take `[N-]=[N+]=NCc1ccccc1[C@H]1OC(c2ccc(OCCCO)cc2)=N[C@@]1(Cc1ccccc1)C(=O)NCc1ccccc1`: the z-score is 23.5 (active). For `COc1ccc([Si](C)(C)[C@@H]2[C@@H](CCO)O[C@]3(C(=O)N(Cc4ccc(N5C(=O)COc6ccccc65)cc4)c4ccccc43)[C@H]2C)cc1`, the z-score was 3.84 (inactive). Turning to `CN(C)CCCNC(=O)[C@@]1(C)c2ccccc2C(=O)N(Cc2cc(F)cc(C(F)(F)F)c2)[C@H]1c1ccc(CO)cc1`, the z-score was 0.159 (inactive).

Consider `C=C(COC)/C(=C/C[C@@H](OC(C)=O)c1ccc(OCCO)cc1)c1cc(C(=O)OC)ccc1OC`, for which the z-score was 1.87 (inactive). Consider `CCCC[C@@H]1C[C@H]1[C@@H](NC(=O)c1ccco1)c1ccc(Cl)cc1`, for which the z-score is 0.904 (inactive).

Regarding `CC1CC/C=C\[C@H]2OC34C=CCN(Cn5nnc6ccccc65)C(=O)[C@H]3N(C(CO)C(C)C)C(=O)[C@@H]4C2C(=O)O1` (stereo not given in full), the z-score is 0.0805 (inactive). Next, `[N-]=[N+]=Nc1ccccc1[C@H]1OC(c2ccc(OCCCO)cc2)=N[C@@]1(Cc1ccccc1)C(=O)O`: 27.2 (active).

Turning to `O=C1C2C=CC(C(O)C(c3ccccc3)c3ccccc3)N(n3cnnc3)C2C(=O)N1Cc1ccccc1` (stereo not given), the z-score was 1.26 (inactive).

Regarding `CN1C(=O)C2C=CC(C(O)Cc3ccccc3)N(Nc3ccccc3)C2C1=O` (stereo not given), the z-score is 0.872 (inactive). Regarding `NC(=O)[C@@H]1[C@H]2C(=O)O[C@H](c3ccccc3)[C@H](c3ccccc3)N2[C@H](c2ccc(O)cc2)[C@@]12C(=O)Nc1ccc(C#CC3(O)CCCCCC3)cc12`, the z-score was 0.912 (inactive). Next, `COCCOC(=O)N1C(=O)[C@@]2(c3cc(C#Cc4ccc(OC)cc4)ccc31)[C@H](C(=O)N1CCCCCCC1)[C@H]1C(=O)O[C@H](c3ccccc3)[C@H](c3ccccc3)N1[C@@H]2c1ccc(OCCO)cc1`: 1.09 (inactive). Next, `CCOC(=O)C[C@H]1[C@H](OC(=O)Cc2ccc3c(c2)OCO3)[C@@H](NC(=O)c2ccc(-c3ccccc3)cc2)c2cc(OCCCO)ccc2N1C(=O)Cc1ccc(OC)cc1`: 11.2 (active); `O=C1[C@H]2C=C(Br)[C@H](C[C@@H]2c2ccccc2)[C@@]12CO2`: 0.497 (inactive); `CCOC(=O)[C@H]1C/C=C/C[C@H](C(=O)OCC)C(=O)O[C@H]2[C@@H](OC)O[C@H](CO)[C@@H](OC(=O)Nc3ccc(C#N)cc3)[C@@H]2OC1=O`: 2.33 (inactive). With `COC(=O)C(CC#Cc1ccc2c(c1)[C@]1(C(=O)N2)[C@H](c2ccc(O)cc2)N2[C@H](c3ccccc3)[C@H](c3ccccc3)OC(=O)[C@H]2[C@@H]1C(=O)Nc1nc2ccccc2s1)C(=O)OC`, the z-score is -0.314 (inactive).

As to `COc1ccc(C(O)C2C=CC3C(=O)NC(=O)C3N2Nc2ccccn2)cc1` (stereo not given), the z-score is 0.874 (inactive).

For the compound `C#CCN(CC1=CCCCC1)[C@H](c1ccccc1Br)[C@@H](O)Cc1ccccc1`, the z-score was 0.849 (inactive). In the case of `CC(C)OC(=O)C=C1C[C@@H](c2ccccc2C(F)(F)F)O[C@@H](c2ccccc2C(F)(F)F)O1`, the z-score is 1.55 (inactive).

As for `COCCCNC(=O)[C@@]1(Cc2ccccc2N=[N+]=[N-])N=C(c2ccc(OCCCO)cc2)O[C@H]1c1ccccc1N=[N+]=[N-]`, the z-score is 25.2 (active).

Take `O=C1C2C=CC(C(O)C3CCCCC3)N(Nc3ccc([N+](=O)[O-])cc3)C2C(=O)N1c1ccccc1` (stereo not given): the z-score was 4.73 (inactive).

As to `COCC(=C=CC[C@@H](O)c1ccccc1OCCO)C[C@@H](O)c1cc(Cl)cc(Cl)c1O`, the z-score was 4.9 (inactive). On to `O=C1c2ccccc2[C@](Cc2ccccc2I)(C(=O)NC2CC2)[C@H](c2ccc(CO)cc2)N1Cc1ccccc1`, for which the z-score is 0.602 (inactive). For the compound `CCOC(=O)C[C@H]1[C@H](OC(=O)Cc2ccc3c(c2)OCO3)[C@@H](NC(=O)c2ccc3ccccc3c2)c2cc(OCCCO)ccc2N1C(=O)c1ccccc1`, the z-score was 0.522 (inactive). As for `C=CCNC(=O)[C@H]1[C@@H]2C(=O)O[C@@H](c3ccccc3)[C@@H](c3ccccc3)N2[C@@H](c2ccc(OCCO)cc2)[C@]12C(=O)N(C(=O)OCCOC)c1ccccc12`, the z-score is 0.926 (inactive).

Consider `CCOC(=O)C[C@H]1[C@H](OC(=O)Cc2ccc3c(c2)OCO3)[C@@H](NC(=O)c2ccc(-c3ccccc3)cc2)c2cc(OCCCO)ccc2N1C(=O)c1ccc2ccccc2n1`, for which the z-score is 0.67 (inactive). The value for `C=CCN1C(=O)[C@]2(O[C@H](CCO)[C@@H]([Si](C)(C)c3ccc(OC)cc3)[C@@H]2C)c2cc(N3C(=O)c4cccc5cccc3c45)ccc21` was 4.41 (inactive).
